Assay outcomes as filed in PubChem BioAssay.
JMJD2A Tudor inh – inhibitors of human JMJD2A Tudor domain; AlphaScreen JMJD2A-Tudor / H3K4me3 peptide binding; 390,000 tested, 4.4% active; Potency, µM (series often up to 114 µM), for the others: at the highest dose activity change, negative = inhibition, usual class: inhibitors; note: potency is the fitted concentration of half-maximal effect; % is set by controls: 0 for no effect and ±100 for the full control effect; nearly all actives have a fitted effect of over 50% in size
HP1b binding inh – blocks HP1-beta chromodomain binding to methylated histone tails. P83916. AID 540317. AlphaScreen HP1-beta / biotin-H3K9me3 peptide binding. 390,000 tested, 0.56% active. Potency, µM (doses to about 114 µM), inactives show at the top dose activity change, negative = inhibition, actives largely listed as inhibitors; note: potency is the fitted concentration of half-maximal effect; nearly all actives have a fitted effect of over 70% in size
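HP1-beta protein (50 nM final) preincubated 30 min at room temperature with biotinylated H3(1-18)K9me3 peptide (50 nM) in PBS pH 7.4, 0.01% Tween-20, then compound added for 30 min. AlphaScreen streptavidin donor/nickel chelate acceptor beads (10 ug/mL final), 30 min dark, luminescence read.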
PI5P4K alpha inh – PI5P4K alpha (human) kinase inhibition | P48426 | PI5P4Kalpha enzyme, ADP-Glo luminescence, 60 min; hits give low values | max response, % | 330,000 tested, 1.2% active | AID 652105; active = max response of -50% or lower; inconclusive = between -30% and -50%; inactive = -30% or higher; note: value at the top dose of about 77 µM; % is set by controls: 0 for no effect and ±100 for the full control effect
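Compounds were pin-transferred onto PI5P4Kalpha and substrate in HEPES pH 7.4 buffer with EGTA, CHAPS and 5% DMSO. ATP (5 microM final) started the reaction, which ran 60 minutes at room temperature before ADP-Glo detection.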
G9a inh – blocks human histone lysine methyltransferase G9a; Potency, µM (highest dose often 102 µM), for inactives: at the top dose activity, negative = inhibition, most hits filed as inhibitors; 350,000 tested, 8.8% active; G9a H3K9 monomethylation, AlphaScreen, 2 h; AID 504332; note: potency is the fitted concentration of half-maximal effect; % is set by controls: 0 for no effect and ±100 for the full control effect; nearly all actives have a fitted effect of over 75% in size
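Chemiluminescent proximity detection of H3K9 monomethylation, read after 10 min bead incubation in the dark. Reaction: 20 nM G9a, 500 nM biotin-H3K9 peptide, 20 uM SAM cofactor, 2 h, room temperature, following 15 min enzyme-compound preincubation.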
PLK1 PBD block – inhibitors of human PLK1 polo-box domain binding. AID 720504. Plk1 PBD binding of FITC phosphopeptide, fluorescence polarization. Potency, µM, inactives show max response, negative = inhibition, actives largely listed as inhibitors. 360,000 tested, 2.8% active. P53350; note: potency is the fitted concentration of half-maximal effect; series mostly up to about 57 µM; % is set by controls: 0 for no effect and ±100 for the full control effect; nearly all actives have a fitted effect of over 65% in size
Target sequence (P53350 whole entry, looked up, the tested form may be a part): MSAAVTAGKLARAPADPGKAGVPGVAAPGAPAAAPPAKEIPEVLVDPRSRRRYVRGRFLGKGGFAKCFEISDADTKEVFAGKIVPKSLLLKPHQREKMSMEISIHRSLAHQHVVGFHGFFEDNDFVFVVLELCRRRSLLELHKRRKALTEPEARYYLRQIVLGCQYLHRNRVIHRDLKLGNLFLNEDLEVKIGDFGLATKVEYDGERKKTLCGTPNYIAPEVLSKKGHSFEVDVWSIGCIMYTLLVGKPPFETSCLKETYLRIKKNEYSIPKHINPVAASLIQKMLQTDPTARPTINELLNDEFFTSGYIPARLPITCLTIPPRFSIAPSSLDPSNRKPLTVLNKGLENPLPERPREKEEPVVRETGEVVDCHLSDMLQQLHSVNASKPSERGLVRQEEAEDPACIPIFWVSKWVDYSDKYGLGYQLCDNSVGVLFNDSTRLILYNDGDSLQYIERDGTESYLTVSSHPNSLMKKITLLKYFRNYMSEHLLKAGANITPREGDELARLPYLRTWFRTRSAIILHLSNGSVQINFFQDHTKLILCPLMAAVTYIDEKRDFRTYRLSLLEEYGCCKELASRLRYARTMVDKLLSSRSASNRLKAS
BAZ2B inh – blocks human BAZ2B; 360,000 tested, 4.4% active; Potency, µM (highest dose often 114 µM), without a hit: at the top dose activity change, negative = inhibition, hits mostly inhibitors; AlphaScreen BAZ2B-H3K14Ac peptide displacement; note: potency is the fitted concentration of half-maximal effect; % is set by controls: 0 for no effect and ±100 for the full control effect; nearly all actives have a fitted effect of over 60% in size
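AlphaScreen displacement of biotin-H3(5-23)K14Ac peptide (50 nM final) from BAZ2B (50 nM final) in PBS pH 7.4, 0.01% Tween-20; complex preformed 30 min RT, then compounds (top 110 uM) 30 min RT, beads 20 min dark.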
* marks the source's active call; other numbers are inactive results; ? = inconclusive; . = no result shown; [ ] = another dose, or the depositor's remark. This is a sample that favours compounds with a hit; in the whole collection about 12% have one here. Unless noted, calls come from the whole dose curve; as a rule, active = well fitted curve in the direction sought with a large enough effect; inconclusive = small, poorly fitted or top-dose-only effect, or another doubt; inactive = no such curve, though single readings can be large; an effect the other way counts as inactive or inconclusive.

SMILES	JMJD2A Tudor inh	HP1b binding inh	PI5P4K alpha inh	G9a inh	PLK1 PBD block	BAZ2B inh
Cc1ccc(-n2ncc(C(=O)NCc3ccc4c(c3)OCO4)c2C2CCN(C(=O)OC(C)(C)C)CC2)c(C)c1	-25%	17%	.	-29%[59 µM]	.	-3%[57.1 µM]
CCOc1cc(/C=C2\CN(CC)C/C(=C\c3ccc(O)c(OCC)c3)C2=O)ccc1O	56µM*	-20%[57 µM]	-24	28µM*	-8%	50µM*
CCOC(=O)c1cc(S(=O)(=O)Nc2cc(F)ccc2C)[nH]n1	-29%	20%[57 µM]	.	18µM*	.	?
CCn1c(SCC(=O)NCCc2ccccc2)nnc1-c1ccco1	7%	31%	-9	40µM*	-1%	-3%
O=C(Nc1cccc(Cl)c1)c1ccc2c(c1)CCN2S(=O)(=O)c1ccccc1	-3%	42%	.	-1%[59 µM]	.	0%
COc1cccc(-c2nc(SCc3cc(=O)c4cc(Cl)ccc4[nH]3)n[nH]2)c1	-11%	31%[57 µM]	.	7%[59 µM]	.	4%
O=C(NNC1=NS(=O)(=O)c2ccccc21)c1ccc(Cl)cc1	-11%	32%	-14	-46%	-11%	-6%
COC(=O)C1=C(C)N(c2ccccc2)/C(=C/c2ccco2)C1=O	-7%	18%	7	.	47%	-6%
O=C(Oc1ccccc1)N1CCC2(CC1)CN(c1ccncc1)C2	.	.	.	36%[12.7 µM]	.	.
CCOc1ccc2c(c1)/C(=N/N1C(=O)c3ccccc3C1=O)C(=O)N2	-11%	4%	8	-5%[59 µM]	-10%	-6%
NC(=O)Cc1nc2scc(-c3ccccc3)c2c(=O)[nH]1	-10%	-6%	?	14µM*	?	-19%
COc1ccc(-n2c(=S)[nH]c3cc(C(=O)NCCCN4CCOCC4)ccc3c2=O)cc1	-14%	19%	0	28µM*	-8%	-2%
O=C(CC1C(=O)NCCN1Cc1ccccc1C(F)(F)F)NC1CCCCCC1 (configuration not stated)	-23%	50%	-10	45µM*	-24%	-8%[57.1 µM]
O=C(CS(=O)(=O)c1cccc2nsnc12)NCc1ccccc1Cl	-20%	30%[57 µM]	.	0%[59 µM]	.	1%
CCc1sc(-c2cc3ccc(O)cc3oc2=O)nc1-c1ccc(C)cc1	87%[57.1 µM]	95%[57 µM]	.	.	.	.
CN1CCN(c2ncnc3ccc(-c4cccnc4)cc23)CC1	.	.	.	-2%[0.501 µM]	.	.
COc1ccc(N2C(=O)CC(Cc3ccc(Br)cc3)C2=O)cc1 (configuration not stated)	5%	33%	-2	.	-2%	7%
O=C(N/N=C/c1ccoc1)c1cc(O)cc(O)c1	25µM*	45µM*	-71*	.	?	20µM*
COc1cc(OC)cc(C(=O)NC(=S)Nc2ccc(N3CCCC3)cc2)c1	?	?	15	10µM*	-10%	?
Cc1cccc2cc(C#N)c(SCC(=O)NNC(=O)Cc3ccccc3)nc12	-10%	31%	.	18%	3%	6%
Cn1c(/C=N/NC(=O)c2ccccc2)nc2ccccc21	89µM*	19%	.	?	1%	-22%
Cc1ccc(CNC(=O)Cc2ccc(-n3cccc3)cc2)cc1	11%[57.1 µM]	47%	-4	24%	-2%	2%
CCN(C(=O)COC(=O)c1ccc2[nH]c3c(c2c1)CCCC3)C1CCS(=O)(=O)C1 (configuration not stated)	-35%	-28%	-4	50µM*	3%	?
COc1ccc2cc1Oc1ccc(cc1)CC1c3c(cc(OC)c4c3Oc3cc5c(cc3O4)CCNC5C2)CCN1C (configuration not stated)	11µM*	?	-4	?	-1%	6.3µM*
